We go through 66 molecules from PubChem BioAssay AID376 (PDSP, 2006).

SMILES strings stand for the structures. The whole screen tested about 2,000 compounds, of which about 250 (12%) were called active. Rule as the data show it: active = hERG blockade below about -20% or above about 20%; inactive = in between. The list comes from a sample in which actives are over-represented; it also holds similar structures and randomly drawn compounds.

Sequence of Voltage-gated inwardly rectifying potassium channel KCNH2 (Homo sapiens) (Q12809 whole entry, looked up): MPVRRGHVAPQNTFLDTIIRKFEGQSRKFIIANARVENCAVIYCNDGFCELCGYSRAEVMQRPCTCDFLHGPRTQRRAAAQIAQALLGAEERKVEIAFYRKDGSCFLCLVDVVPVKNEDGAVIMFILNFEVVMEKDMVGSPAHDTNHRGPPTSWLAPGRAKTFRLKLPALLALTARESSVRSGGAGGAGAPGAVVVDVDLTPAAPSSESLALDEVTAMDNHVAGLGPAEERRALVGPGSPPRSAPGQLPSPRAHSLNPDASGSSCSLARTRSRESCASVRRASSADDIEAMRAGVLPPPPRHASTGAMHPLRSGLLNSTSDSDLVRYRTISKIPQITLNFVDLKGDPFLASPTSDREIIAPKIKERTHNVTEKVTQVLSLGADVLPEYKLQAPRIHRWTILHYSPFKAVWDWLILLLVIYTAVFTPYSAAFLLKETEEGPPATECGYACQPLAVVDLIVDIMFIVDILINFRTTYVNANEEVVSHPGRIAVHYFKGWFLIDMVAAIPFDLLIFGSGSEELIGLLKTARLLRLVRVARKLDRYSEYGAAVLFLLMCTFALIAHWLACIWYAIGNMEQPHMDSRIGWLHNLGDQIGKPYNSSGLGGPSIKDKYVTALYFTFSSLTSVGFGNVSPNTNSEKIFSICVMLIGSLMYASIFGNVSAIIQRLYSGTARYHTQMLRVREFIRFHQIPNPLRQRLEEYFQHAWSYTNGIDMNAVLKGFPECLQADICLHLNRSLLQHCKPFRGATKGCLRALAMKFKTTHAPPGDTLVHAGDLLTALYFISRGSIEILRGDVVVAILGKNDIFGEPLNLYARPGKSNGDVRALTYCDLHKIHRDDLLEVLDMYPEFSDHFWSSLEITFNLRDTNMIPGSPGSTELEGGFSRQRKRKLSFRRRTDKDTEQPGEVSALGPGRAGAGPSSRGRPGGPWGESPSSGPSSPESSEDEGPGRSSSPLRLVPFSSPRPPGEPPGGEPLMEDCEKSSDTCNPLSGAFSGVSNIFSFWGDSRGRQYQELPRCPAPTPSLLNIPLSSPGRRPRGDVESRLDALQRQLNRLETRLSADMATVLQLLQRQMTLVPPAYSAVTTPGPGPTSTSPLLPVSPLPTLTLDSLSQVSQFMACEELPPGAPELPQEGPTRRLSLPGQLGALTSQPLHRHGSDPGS

This test concerns the target Voltage-gated inwardly rectifying potassium channel KCNH2 (Homo sapiens) (UniProt Q12809). Description: KCNH2 potassium channel function modulators, cell-based (AID 376).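 Also: 0% = buffer alone and 100% = reference blocker.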 Conditions: hERG-expressing cells, channel activity single-concentration screen; concentration not given here.
On to `Cc1cc(C)nc(NC(=O)COc2ccc(Cl)cc2)c1`, for which the hERG blockade is 16.6% (inactive).

As for `O=C(O)c1ccc(C(=O)Nc2cccc3ccccc23)c(C(=O)O)c1`, the hERG blockade is -3.99% (inactive).

In the case of `N#CCCSC(=S)C1CCCC1=N` (stereo unspecified), the hERG blockade was 14.7% (inactive).

For the molecule `CC(C)c1cc(CN(C)C)c(O)c(C(C)(C)C)c1`, the hERG blockade is 13.4% (inactive).

For `CCn1c2ccccc2c2nnc(NCCCO)nc21`, the hERG blockade is -5.84% (inactive).

On to `O=C(Cn1ccc(=O)[nH]c1=O)Nc1ccc(C(=O)O)c(O)c1`, for which the hERG blockade is -7.44% (inactive).

On to `Cc1nc2sc3c(c2c(=O)[nH]1)CCCC3`, for which the hERG blockade is -7.98% (inactive).

Regarding `Cc1cc(C)nc(SCCc2cccc[n+]2C)n1`, the hERG blockade is 71.5% (active).

As for `CN(C)CCCN=c1c2ccccc2n(C)c2[nH]c(=O)n(C)c(=O)c12`, the hERG blockade was 54.8% (active).

Consider `CN(C)Cc1nsc(N(C)C)n1`, for which the hERG blockade was 2.33% (inactive).

Turning to `O=C(O)c1cscc1Cc1cccs1`, the hERG blockade is -9.17% (inactive).

Take `c1ccc2c(c1)-c1nc3ccccc3cc1C2N1CCOCC1` (stereo unspecified): the hERG blockade was -9.86% (inactive).

Consider `NS(=O)(=O)c1cc(C(=O)O)c(O)c2ccccc12`, for which the hERG blockade is 2.98% (inactive).

Take `C=C(C)CNCCN`: the hERG blockade was -5.55% (inactive).

Consider `O=S(=O)(O)n1ccnc1` (tested in a mixture with another compound), for which the hERG blockade is -15.4% (inactive).

On to `COc1ccc(Br)c2c1CC(C(=O)O)CC2` (stereo unspecified), for which the hERG blockade was -1.02% (inactive).

With `Nc1ncnc2c1ncn2C1OC(C(=O)OCCO)C(O)C1O` (stereo unspecified), the hERG blockade was 1.37% (inactive).

On to `Cn1c(CC(O)c2nc3ccccc3n2C)nc2ccccc21` (stereo unspecified), for which the hERG blockade is -5.68% (inactive).

For the molecule `c1ccc2sc(SCSc3nc4ccccc4s3)nc2c1`, the hERG blockade was -7.22% (inactive).

As to `Nc1nc(N)c2nn(-c3ccc(C(=O)O)cc3)nc2n1`, the hERG blockade was 14.6% (inactive).

For `O=c1ccnc(SCc2ccc(Cl)cc2)[nH]1`, the hERG blockade was -3.26% (inactive).

On to `O=C(O)C(CCc1ccccn1)c1ccccc1` (stereo unspecified), for which the hERG blockade is 5.69% (inactive).

With `CC(C)N1CCN(c2ccncc2S(=O)(=O)N2CCCCC2)CC1`, the hERG blockade is 4.4% (inactive).

Take `CC(C(=O)c1ccncc1)c1ccccn1` (stereo unspecified): the hERG blockade was -1.76% (inactive).

Consider `NC(CC(=O)Nc1cc(C(F)(F)F)ccc1Cl)=NO`, for which the hERG blockade is 15.2% (inactive).

Take `CN(CCc1ccccn1)c1ccc2c(c1)C(=O)c1ccccc1-2`: the hERG blockade is 75.4% (active).

For `C(=NNc1nnc2c(n1)[nH]c1ccccc12)c1cccnc1`, the hERG blockade is 9.9% (inactive).

As for `OCCSCc1cc(Cl)cc(Cl)c1O`, the hERG blockade was 6.93% (inactive).

For `OCC(O)C(O)C(O)C(O)c1nc2ccc(Cl)cc2[nH]1` (stereo unspecified), the hERG blockade is 3.95% (inactive).

Take `c1ccc2sc(SCN(C3CCCCC3)C3CCCCC3)nc2c1`: the hERG blockade is 12.7% (inactive).

Regarding `NS(=O)(=O)c1ccc(N=C2C(=O)Nc3ccccc32)cc1`, the hERG blockade is -20.3% (active).

As to `Cc1ccc(S(=O)(=O)NCc2cccc([N+](=O)[O-])c2)cc1`, the hERG blockade is 14.6% (inactive).

As to `Cc1cc2c(SCc3ccccc3Cl)nc(N)nc2nc1C`, the hERG blockade was -7.31% (inactive).

With `CCCCNc1nc(SC)nc2nc[nH]c12`, the hERG blockade was 6.48% (inactive).

Take `O=C(O)CSc1ncccc1[N+](=O)[O-]`: the hERG blockade is -20.2% (active).

Turning to `Cc1ccnc(NS(=O)(=O)c2ccc(N=[N+]=[N-])cc2)n1`, the hERG blockade is 8.12% (inactive).

As to `Cc1ncc(CSC(=N)N)n1Cc1ccccc1`, the hERG blockade is -16.6% (inactive).

With `O=C1c2ccccc2-c2ccc(N(Cc3ccc(Br)cc3)Cc3ccc(Br)cc3)cc21`, the hERG blockade is 15.9% (inactive).

As for `CN(C)Cc1cc(C(C)(C)C)cc(CN(C)C)c1O`, the hERG blockade was 6.58% (inactive).

Consider `NC(N)=NC(N)=Nc1c(F)c(F)c(F)c(F)c1F`, for which the hERG blockade was -23.3% (active).

As for `CN(C)C1C(=O)C(C(=O)NCN2CCCC2)=C(O)C2(O)C(=O)C3=C(O)c4c(O)cccc4C(C)(O)C3CC12` (stereo unspecified), the hERG blockade was 5.47% (inactive).

For the molecule `O=C(O)C(Cc1ccnc2ccccc12)=NO`, the hERG blockade was -22.9% (active).

For the molecule `Cn1ncc2c(NCCc3ccccc3)nc(Cl)nc21`, the hERG blockade was 10% (inactive).

Take `Cc1nc2ccccc2nc1N1CCCC1`: the hERG blockade was -18.7% (inactive).

Turning to `O=C(O)CC[P+](c1ccccc1)(c1ccccc1)c1ccccc1`, the hERG blockade was 19.1% (inactive).

For the molecule `NC(Cc1cccnn1)C(=O)O` (stereo unspecified), the hERG blockade was 5.87% (inactive).

For the molecule `CC(=O)C(C)CCOC1(C)OCCC1C` (stereo unspecified), the hERG blockade was -22.8% (active).

Regarding `NS(=O)(=O)c1ccc(NCc2cnc3ccccc3c2)cc1`, the hERG blockade was -4.82% (inactive).

With `Cc1ccc(CSC(N)=Nc2ccccc2)cc1C`, the hERG blockade is 14.3% (inactive).

Consider `O=C(O)CC1(CC(=O)O)Nc2ccccc2SC1=O`, for which the hERG blockade was -18.2% (inactive).

In the case of `O=C(O)C1CC=CCC1C(=O)Nc1cccc(O)c1` (stereo unspecified), the hERG blockade is 7.36% (inactive).

Turning to `CCCCCC(O)C1C(=O)OC(C)C(O)C=CC=CC=CC=CC=C(C)C(O)CC(O)CC(O)CC(O)CC(O)CC(O)CC1O` (stereo unspecified), the hERG blockade is -9.84% (inactive).

As to `CC(CO)(CO)N=Cc1cc(I)cc(I)c1O`, the hERG blockade is 5% (inactive).

Consider `Cc1c2cc[n+](CCN3CCCCC3)cc2c(C)c2c1[nH]c1ccc(O)cc12`, for which the hERG blockade is 26.1% (active).

Regarding `O=C(O)CSc1nnc2c3ccccc3c3ccccc3c2n1`, the hERG blockade was -2.16% (inactive).

In the case of `Nc1ccccc1SCc1csc(-c2ccc(Cl)cc2)n1`, the hERG blockade is 4.83% (inactive).

With `NS(=O)(=O)c1ccc(N=Nc2ncccc2O)cc1`, the hERG blockade is 17.7% (inactive).

For the molecule `CSC12C(=O)CC3(C)C(CCC3(O)C(=O)CO)C1CCC1=CC(=O)CCC12C` (stereo unspecified), the hERG blockade is 3.28% (inactive).

Turning to `COc1ccc2c(Cl)cc(NC(=S)Nc3ccccc3)nc2c1`, the hERG blockade was -8.81% (inactive).

With `NCCNCC1CCNCC1`, the hERG blockade was -1.79% (inactive).

On to `NC(Cc1c[nH]c2ccc([N+](=O)[O-])cc12)C(=O)O` (stereo unspecified), for which the hERG blockade was 7.32% (inactive).

Regarding `O=c1[nH]c(SCc2c(Cl)c(Cl)c(Cl)c(Cl)c2Cl)nc(=S)[nH]1`, the hERG blockade is -9.32% (inactive).

Consider `Nc1cc2c(nc3c4ccccc4c(N)cc3[n+]2-c2cccc3ccccc23)c2ccccc12` (tested in a mixture with another compound), for which the hERG blockade is 51.9% (active).

For `c1ccc(C(CCN2CC3CCC(CC3)C2)c2ccccc2)cc1`, the hERG blockade was 56.9% (active).

As for `O=C(O)C1CCCN1` (stereo unspecified), the hERG blockade was 5.2% (inactive).

Consider `CC(=N[N-]C(=[SH+])SCc1ccccc1)c1ccccn1.[Cl][Cu]`, for which the hERG blockade was 3.22% (inactive).
